Data taken from PubChem BioAssay AID1159580 (chemical genetic matrix, 2015).
The whole screen tested about 5,500 compounds, of which about 2,000 (36%) were called active. Inconclusive results (about 18%) are left out. Cut-off read from the data, not from the text of the source: active = normalized growth mostly below about 0.91 (no sharp cut-off); inconclusive = no clear call, values can overlap the other calls; inactive = mostly above about 0.92. Some of the results follow.

Test: chemical genetic growth profiling, strain panel (AID 1159580);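 note: tested at 20 µM; growth read once vehicle control cultures reached saturation at 30 °C; 1 = growth at the plate median or of vehicle wells; lower values mean less growth of the strain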
Settings: S. cerevisiae deletion strains, growth OD

Measured: normalized growth

CCC(=O)O[C@H](CC(=O)O)C[N+](C)(C)C
inactive: locus YHR030C, strain SLT2, active compounds read low 1.02 | locus YHR079C, strain IRE1, active compounds read low 1.05 | locus YJL095W, strain BCK1, active compounds read low 1.05 | locus YJR066W, strain TOR1, active compounds read low 0.967 | locus YLR113W, strain HOG1, active compounds read low 1.02 | locus YNL183C, strain NPR1, active compounds read low 0.988 | locus YOR231W, strain MKK1, active compounds read low 1.04 | locus YPL256C, strain CLN2, active compounds read low 1.04
